ChEMBL document CHEMBL3988442, “University of Dundee, Small-Polar-MMV Screening Library” (2021)
Among all 48,000 compounds or so, about 13,000 (27%) showed an effect of 50% or more. This is one part of the list.

These compounds were tested on Wolbachia pipientis (assay: Anti-Wolbachia Cell-Based Screen). Conditions: 5 µM.
Assay type: functional
Set-up: scale not given: in the data most compounds retested in dose-response had high values

Compound	Percent Effect
Cc1cnc(N2CC[C@@H]3O[C@@H](COCc4ccccn4)CC[C@@H]32)nc1.O=C(O)C(F)(F)F.O=C(O)C(F)(F)F	7.451%
COCCCNC(=O)C1CCN(CC2(O)CCC(C)CC2)CC1 (centres undefined)	-1.754%
Cc1ncsc1-c1nnc(C2CCN(Cc3ccccc3)CC2)o1	104.4%
COC(CNC(=O)N1CCC(n2cncn2)CC1)c1ccccc1 (centres undefined)	1.274%
Cc1cccc(C)c1-n1nnnc1C1(NCc2ccco2)CCCC1	75.79%
Cc1nn(CN(CC(C)C)C2CC2)c(=O)c2noc(C)c12	-9.201%
Cn1ccnc1CN1C[C@@H](CN2CCC(CO)CC2)[C@@H](CO)C1	-24.97%
CCC(C(=O)NC1CCCCC1)n1cccc(OC)c1=O (centres undefined)	-2.043%
CCn1cc(CN2CCCN(C(=O)C3(C#N)CCCCC3)CC2)cn1	-13.94%
CC(c1ccco1)N(C)C(=O)NCCOc1ccc(C#N)cc1 (centres undefined)	99.5%
O=C(Cc1ccsc1)N1C[C@@H]2COC[C@]2(COc2cccnc2)C1	95.21%
Cc1nsc(N2CCCN(C(=O)NCc3cccnc3)CC2)n1	-3.745%
Cc1csc(C2(NCCC(=O)N3CCOCC3)CCCC2)n1	-0.7458%
OC1(Cn2ccc3ccncc32)CCN(Cc2ccccn2)CC1	-11.69%
COc1cc(C(=O)NC(C)(C)CN2CCN(C)CC2)c2ccccc2n1	96.51%
COCCN1CCCC(CCCc2ccccn2)(C(N)=O)C1 (centres undefined)	100.6%
Cc1cc(Nc2ccc(F)cn2)cc(C2CCCN2)n1 (centres undefined)	111.9%
CC1N(c2cnn(C)c2)C(=O)COC12CCN(Cc1ccco1)CC2.O=C(O)C(F)(F)F (centres undefined)	117%
Cc1nnc(CN2CCN(C)C3(CCNC(=O)CC3)C2)s1 (centres undefined)	-6.186%
CC(=O)NCCc1ccc(S(=O)(=O)N(C)C(C)CC(C)C)s1 (centres undefined)	2.114%
Cc1nc(C)n(CC(C)C(=O)N2CCC(N3CCC(O)CC3)CC2)n1 (centres undefined)	-19.51%
O=C(c1cc(C2CC2)on1)N1C[C@H]2CC[C@](O)(c3ccccc3F)[C@H]2C1	127.6%
Cc1ccc(CNCCCNS(C)(=O)=O)c(Br)c1	3.842%
CCS(=O)(=O)NCCNCc1ccc(Cl)c2cccnc12	1.555%
CSCCc1c(-c2ccccc2)ncn1CC(C)(C)N1CCOCC1	0.5421%
Nc1ccnc(C(=O)N2CCCC3(CCC(=O)N(C4CCCC4)C3)C2)c1 (centres undefined)	1.558%
O=C(O)C(F)(F)F.O=S(=O)(C1CC1)N1CCO[C@H]2[C@H](OCCN3CCCC3)CC[C@@H]21	-18.3%

Compound	Percent Effect
Cn1c(C(=O)NC2CC2)nc2c1CCN(c1ncccn1)C2	-5.985%
CC(C)c1ccc(OCn2ccc(C(=O)N3CCCC3)n2)cc1	-7.702%
Cc1cc(N2CCCC2Cn2nc(C)cc2C)n2ncnc2n1 (centres undefined)	10.49%
Cc1cc(N2CCN(Cc3ccc(-c4cc[nH]n4)o3)CC2)cc(C)n1	1.091%
COc1cccc(N2CC3(CCN(c4ccncn4)C3)CC2=O)c1 (centres undefined)	-12.13%
CCc1nn(C)c(CC)c1CNC(=O)Nc1cccc([S+](C)[O-])c1 (centres undefined)	3.217%
O=C1CCC2(CCCN(CCn3cc(Cl)cn3)C2)CN1C1CCCC1 (centres undefined)	113%
CC1=C(c2ccc(Cl)cc2)S(=O)(=O)N=C1N1CCc2ccccc21	182.9%
O=C(NCc1ncc[nH]1)c1c(F)cccc1I	-7.586%
COc1ccc(-c2nc(CN3CCN(CCO)CC3)co2)cc1	6.071%
Cc1c(C(C)NCC2CCCC2)cnn1-c1ccc(F)cc1F (centres undefined)	0.5195%
CCOc1ccc(C#N)cc1NC(=O)N1CCC(N2CCCC2)C1 (centres undefined)	-9.106%
O=C(NCCc1ccn(-c2ccccc2)n1)N1CCCC(O)C1 (centres undefined)	108.2%
Cn1ccnc1CNC(=O)N1CCCC(Cc2nccn2C)C1 (centres undefined)	-2.047%
COc1ccc(Br)cc1SCCS(C)(=O)=O	106.5%
CC(C)C(=O)N1CCCC2(CC(C(=O)NCc3cccnc3)=NO2)C1.O=C(O)C(F)(F)F (centres undefined)	-6.89%
CCN1CCN(C(=O)C(C)N2CCc3cncnc3C2)CC1 (centres undefined)	4.565%
CC(Cn1cccn1)NC(=O)NCCCN1CCCCCC1=O (centres undefined)	-6.235%
CCn1c(C)nnc1SCCNC(=O)CC1CCc2ccccc21 (centres undefined)	-3.198%
CCOC(=O)N1CCCn2nc(C(=O)NCCN(C)C)cc2C1	-7.985%
CCC(C)(C)C1CCCN1C(=O)c1coc(S(=O)(=O)NC)c1 (centres undefined)	25.9%
CNC(=O)c1sc(C2CCCC2)nc1C	1.771%
CC(=O)N1CCN(Cc2coc(-c3cccc(F)c3)n2)CC1	97.72%
CCCc1nnc(NC2CCN(Cc3ccc(F)c(F)c3)CC2)o1	-13.59%
CC(CNC(=O)N1CCN(c2cnccn2)CC1)Cc1cccs1 (centres undefined)	-7.53%
Cc1ccc(CN(C)C(=O)CN2CCCC2c2cnn(C)c2)o1 (centres undefined)	-1.976%
CN(C)CCNCC1CCOC(C)(C)C1 (centres undefined)	114.8%
